Activity calls are given as the source filed them.
What was measured:
[1] = compound effects on lung adenocarcinoma cell viability – A549, calcein-AM fluorescence, 48 h, basal, profiling panel (AID 1162); conditions: higher = more signal
[2] = compound effects on differentiated 3T3-L1 adipocyte viability – cell-based, 3T3-L1 adipocytes, calcein-AM fluorescence, 48 h, basal, profiling panel (AID 1163); conditions: 3T3-L1 adipocytes viability, higher = more signal
[3] = compound effects on hepatocellular carcinoma cell viability – HepG2, calcein-AM fluorescence, 48 h, basal, profiling panel (AID 1164); conditions: higher = more signal
[4] = compound effects on multiple myeloma cell viability – MM1S, calcein-AM fluorescence, 48 h, basal, profiling panel (AID 1165); conditions: higher = more signal
[5] = calcein-AM signal in unstimulated myeloma cells – cell-based, calcein-AM fluorescence, 48 h, PK04 Diversity Set, profiling panel (AID 1166); conditions: RPMI8226 myeloma viability, higher = more signal;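 also: cells grown under basal conditions without added stimulus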
[6] = JC-1 mitochondrial signal, unstimulated HepG2 cells – cell-based, JC-1 fluorescence, 24 h, 100 nL compound, profiling panel (AID 1167); conditions: HepG2 mitochondrial potential, higher = more signal
[7] = JC-1 mitochondrial signal, unstimulated adipocytes – cell-based, JC-1 fluorescence, 3T3-L1 adipocytes, 24 h, 100 nL compound, profiling panel (AID 1168); conditions: JC-1 mitochondrial fluorescence, higher = more signal, called active from +8 up or from −8 down
[8] = JC-1 mitochondrial signal, unstimulated myeloma cells – cell-based, JC-1 fluorescence, RPMI8226, 24 h, 100 nL compound, profiling panel (AID 1169); conditions: JC-1 mitochondrial potential fluorescence, higher = more signal
[9] = JC-1 mitochondrial signal, unstimulated MM1S myeloma – cell-based, JC-1 fluorescence, 24 h, 100 nL compound, profiling panel (AID 1170); conditions: MM1S mitochondrial potential, higher = more signal
[10] = resazurin metabolic signal in A549 cells – cell-based, resazurin fluorescence, 24 h, PK04 Diversity Set, profiling panel (AID 1171); conditions: A549 viability, higher = more signal, called active from +8 up or from −8 down
Also: test concentration not given here.

Row | SMILES | z-score [1] | z-score [2] | z-score [3] | z-score [4] | z-score [5] | z-score [6] | z-score [7] | z-score [8] | z-score [9] | z-score [10]
1 | C[n+]1ccc(CCCO)cc1 | -0.566 | 0.927 | -0.96 | 0.375 | -1.77 | -0.0921 | -0.321 (inactive) | -0.502 | 0.0343 | -1.15 (inactive)
2 | C=CC[C@]1(C(=O)N(C)C)N=C(c2ccc(OCCCO)cc2)O[C@H]1c1ccccc1N=[N+]=[N-] | -0.363 | -0.768 | -0.2 | -0.995 | -1.85 | -0.358 | 0.0159 (inactive) | -0.886 | -1.23 | -0.302 (inactive)
3 | C=CCN1C(=O)[C@]2(CC=C)N=C(c3ccc(OCCCO)cc3)O[C@@H]2c2ccccc21 | -1.23 | 0.931 | -1.82 | -3.48 | -3.86 | -1.12 | 2.63 (inactive) | -1.16 | -2.38 | -1.95 (inactive)
4 | CC(C)(C)OC(=O)CC[C@]1(C(=O)O)N=C(c2ccc(OCCCO)cc2)O[C@H]1c1ccccc1 | -0.078 | 0.155 | -0.0903 | 0.55 | -0.135 | 0.367 | 0.721 (inactive) | -0.0713 | -0.513 | 0.16 (inactive)
5 | C=CC[C@H](OC(=O)Nc1ccc(OC)cc1)c1ccc(O)c2ccccc12 | -1.39 | -1.07 | -3.1 | -2.8 | -4.26 | -2.68 | -1.05 (inactive) | -1.02 | -2.15 | -0.745 (inactive)
6 | O=C1NC(=O)C2C1C=CC(C(O)c1ccc3c(c1)OCO3)N2Nc1ccccn1 (stereo not given) | 0.732 | -1.11 | 0.641 | 0.0178 | -0.12 | -0.465 | -0.0272 (inactive) | 0.115 | -0.263 | -1.67 (inactive)
7 | NC(=O)NCC#Cc1ccc2c(c1)[C@]1(C(=O)N2)[C@H](c2ccc(O)cc2)N2[C@H](c3ccccc3)[C@H](c3ccccc3)OC(=O)[C@H]2[C@@H]1C(=O)Nc1nc2ccccc2s1 | 0.421 | 1.17 | 0.157 | -0.168 | 0.496 | -3.24 | 0.352 (inactive) | -1.16 | -2.12 | 0.754 (inactive)
8 | CO[C@H]1O[C@H](CO)[C@@H](OC(=O)c2ccc(Br)cc2)[C@@H]2OC(=O)[C@@H](Cc3ccc4ccccc4c3)C/C=C/C[C@H](Cc3ccc4ccccc4c3)C(=O)O[C@@H]12 | 1.12 | 1.26 | 0.564 | -0.0385 | -0.21 | -0.122 | 0.497 (inactive) | -0.299 | -0.179 | -1.41 (inactive)
9 | C=C(COC)/C(=C/C[C@@H](OC(=O)c1ccncc1)c1ccc(OCCO)cc1)c1cnc2ccccc2c1 | 0.101 | 1.48 | -0.0465 | -0.289 | -0.594 | 1.86 | -0.892 (inactive) | 0.674 | 0.464 | 0.549 (inactive)
10 | COCCCNC(=O)[C@]1(Cc2ccccc2N=[N+]=[N-])N=C(c2ccc(OCCCO)cc2)O[C@@H]1c1ccccc1N=[N+]=[N-] | -0.795 | 0.0826 | -3.44 | -3.52 | -3.99 | -0.892 | 1.03 (inactive) | -1.17 | -2.71 | -2.56 (inactive)
11 | CCOC(=O)C1=C[C@@H](c2ccccc2)N(S(=O)(=O)c2ccc(C)cc2)[C@H]1c1cccc(Cl)c1 | -1.17 | 0.452 | -1.71 | -1.33 | -1.48 | 2.04 | -0.591 (inactive) | 0.754 | 0.648 | 0.776 (inactive)
12 | CN1C2C=C(CCCO)C(C3C(=O)N(C(N)=O)C(=O)C32)C1c1cccs1 (stereo not given) | -0.452 | -0.086 | -0.099 | -0.542 | 0.204 | -0.742 | -1 (inactive) | 1.17 | -0.0274 | -0.268 (inactive)
13 | CCOc1cc(C(O)C2C=CC3C(=O)N(C)C(=O)C3N2N2CCCCC2)ccc1O (stereo not given) | 0.256 | -0.413 | -0.07 | -0.224 | 0.294 | -0.788 | -0.0873 (inactive) | -0.109 | 0.0215 | -0.296 (inactive)
14 | CC(C)(C)OC(=O)CC[C@]1(C(=O)NCCN2CCOCC2)N=C(c2ccc(OCCCO)cc2)O[C@H]1c1ccccc1 | 1.01 | -1.82 | 0.549 | 0.251 | -0.51 | -0.342 | 0.134 (inactive) | -0.69 | -0.158 | 0.0762 (inactive)
15 | COCCOC(=O)N1C(=O)[C@@]2(c3cc(C#CC4(O)CCCCCC4)ccc31)[C@H](C(N)=O)[C@H]1C(=O)O[C@H](c3ccccc3)[C@H](c3ccccc3)N1[C@@H]2c1ccccc1OCCO | -1.86 | 0.73 | -4.88 | -3.42 | -4.59 | -2.32 | 1.57 (inactive) | -1.17 | -1.7 | -2.63 (inactive)
16 | O=C1OCC=C[C@H]2OC34C=CCN(Cn5nnc6ccccc65)C(=O)[C@H]3N(CCCCCCO)C(=O)[C@@H]4[C@@H]12 (stereo not given in full) | -0.4 | 0.352 | 0.226 | 1.15 | 0.447 | -0.688 | -0.0324 (inactive) | -0.638 | -0.467 | -0.402 (inactive)
17 | CC[C@@H]1[C@H]2C3C(=O)N(CC)C(=O)C3CC(=O)[C@H]2[C@H](c2ccc(C)cc2)N1S(=O)(=O)c1ccc(C)cc1 (stereo not given in full) | -0.138 | -0.303 | -0.581 | 0.453 | -0.144 | 0.248 | 0.438 (inactive) | 0.485 | -1.02 | -0.0875 (inactive)
18 | C[C@]1(C(=O)O)c2ccccc2C(=O)N(Cc2ccccc2)[C@H]1c1ccc(CO)cc1 | 0.277 | 0.504 | 0.67 | 0.132 | 0.0631 | 1.33 | 0.114 (inactive) | -0.768 | 0.161 | 1.08 (inactive)
19 | CCCC[C@@H]1C[C@H]1[C@@H](NC(=O)c1cccnc1)c1ccc(-c2ccccc2)cc1 | -1.42 | -0.438 | -0.886 | -1.14 | -2.21 | -0.608 | -1.18 (inactive) | -0.642 | -1.13 | 3.07 (inactive)
20 | CC(C)C(=C=CC[C@@H](O)c1ccccc1OCCO)C[C@@H](O)COCc1ccccc1 | 1.03 | 0.435 | 0.146 | -0.338 | -0.399 | 0.324 | 0.791 (inactive) | 0.0761 | 0.339 | 0.15 (inactive)
21 | COc1ccc([Si](C)(C)[C@@H]2[C@@H](CCO)O[C@]3(C(=O)N(Cc4cccc(N5C(=O)c6cccc7cccc5c67)c4)c4ccccc43)[C@H]2C)cc1 | -1.03 | 0.421 | -3.42 | -1.32 | -4.25 | -0.543 | 0.145 (inactive) | -1.05 | -1.77 | -2.26 (inactive)
22 | C=C(CCCC)C(=O)CC[C@@H](OC(=O)c1ccccc1-c1ccccc1C(=O)O)c1cccc(OCCO)c1 | 0.78 | 1.12 | 0.215 | -3.41 | -3.91 | -1.88 | 0.584 (inactive) | -0.694 | 0.0735 | 0.675 (inactive)

— PubChem BioAssay
